Assay outcomes deposited in PubChem BioAssay by National Center for Advancing Translational Sciences (NCATS).
A selection: hits, their analogues and other compounds. The true share with any hit is near 3.2%.
LmPK inh – blocks Leishmania mexicana pyruvate kinase activity; Potency, µM (doses to about 57.5 µM), for the others: top-dose activity change, negative = inhibition, most hits filed as inhibitors; Q27686; actives 0.37% (n = 290,000); purified LmPK, Kinase-Glo ATP luminescence, 1 h
Target sequence (Q27686 whole entry, looked up): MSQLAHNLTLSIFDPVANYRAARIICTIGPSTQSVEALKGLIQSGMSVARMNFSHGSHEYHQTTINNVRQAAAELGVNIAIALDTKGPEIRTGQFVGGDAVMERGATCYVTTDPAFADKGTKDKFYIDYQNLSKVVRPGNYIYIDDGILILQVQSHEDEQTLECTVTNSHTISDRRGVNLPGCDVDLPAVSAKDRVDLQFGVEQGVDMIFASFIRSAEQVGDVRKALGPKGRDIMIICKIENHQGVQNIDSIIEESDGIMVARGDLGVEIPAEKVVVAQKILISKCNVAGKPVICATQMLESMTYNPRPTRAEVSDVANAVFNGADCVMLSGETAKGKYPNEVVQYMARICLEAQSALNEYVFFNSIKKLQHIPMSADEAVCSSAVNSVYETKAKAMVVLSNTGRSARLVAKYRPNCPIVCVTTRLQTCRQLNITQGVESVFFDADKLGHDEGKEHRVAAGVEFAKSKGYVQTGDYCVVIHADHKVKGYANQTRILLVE
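Pyruvate kinase activity monitored as ATP production (luciferase luminescence). Conditions: 0.1 nM enzyme, 0.5 mM PEP, 0.1 mM ADP, 1 h, RT; normalized against uninhibited and no-enzyme wells.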
AMA1-RON2 inh – inhibitors of Plasmodium falciparum AMA1-RON2 interaction; AlphaScreen AMA1-biotinylated RON2 peptide binding; Potency, µM (doses to about 58.2 µM), for inactives: at the top dose activity change, negative = inhibition, usual class: inhibitors; actives 0.2% (n = 360,000);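 further: 0% = vehicle wells and -100% = peptide control; nearly all actives have a fitted effect of over 45% in size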
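AMA1 (3D7) with his tag at 25 nM final met compounds first, then biotinylated RON2 peptide at 25 nM; detection used donor plus acceptor beads, 10 µg/mL apiece, read by AlphaScreen after 30 min at room temperature.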
RE007 growth inh – less growth of the S. pombe RE007 Vpr strain; S. pombe RE007 Vpr strain, BacTiter-Glo ATP luminescence, 24 h; actives 0.21% (n = 360,000); AID 651644; Potency, µM (doses to about 92.2 µM), for inactives: at the top dose activity change, negative = less growth, hits mostly inhibitors; active means well fitted falling curve with a large enough effect; inconclusive means small, poorly fitted or top-dose-only effect; inactive means no such curve, though single readings can be large or run the other way; further: nearly all actives have a fitted effect of over 50% in size
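Fission yeast strain RE007, carrying one chromosomally integrated HIV-1 vpr copy, was seeded at OD 0.01 in PMG+AL medium with 23 nL pinned compound. After 24 h at 30 °C and 99% humidity, viability was read by BacTiter-Glo luminescence.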
Sm TGR block – blocks Schistosoma mansoni thioredoxin glutathione reductase | actives 3% (n = 360,000) | AID 485364 | Potency, µM (series often up to 114 µM), inactives show top-dose activity change, negative = inhibition, actives largely listed as inhibitors | Q962Y6 | purified TGR, DTNB reduction, TNB absorbance 405 nm; further: nearly all actives have a fitted effect of over 60% in size
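First, TGR (20 nM dispensed) and NADPH were mixed with compound. Second, a 15 min room-temperature incubation followed. Third, further NADPH and then DTNB were added to start the reaction. Finally, TNB absorbance was monitored kinetically.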
Tb PYK inh – inhibitors of Trypanosoma brucei pyruvate kinase; TbPYK enzyme, Kinase-Glo Plus ATP luminescence, 45 min; Potency, µM (doses to about 76.8 µM), for the others: at the highest dose activity, negative = inhibition, most hits filed as inhibitors; actives 0.12% (n = 410,000); AID 624173; further: nearly all actives have a fitted effect of over 50% in size
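Screened from lowest to highest concentration, compounds were pinned into TbPYK/substrate mixtures, and ADP (130 uM final) was added. Plates sat at room temperature for 45 min prior to Kinase-Glo Plus detection by luminescence.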
Active calls of the source: *; ? = inconclusive; nt = no result shown; [ ] = another dose, or the depositor's remark. Unless noted, the call rests on the fitted dose curve; in most records, active means well fitted curve in the direction sought with a large enough effect; inconclusive means small, poorly fitted or top-dose-only effect, or another doubt; inactive means no such curve, though single readings can be large; an effect the other way counts as inactive or inconclusive. Unless noted, on the % scale 0 is the no-effect control and ±100 the full control effect; potency means the concentration at half of the fitted maximal effect.

SMILES	LmPK inh	AMA1-RON2 inh	RE007 growth inh	Sm TGR block	Tb PYK inh
Cc1ccc(-c2ccccc2NC(=O)CCl)o1	4%	-3%	-5%	32µM*	-1%
O=C(CCNc1cccc(C(F)(F)F)c1)c1ccco1	3%	9%	?	3.5µM*	1%
CC(C)[C@H]1C(=O)N2CCC[C@H]2[C@]2(O)O[C@](NC(=O)[C@@H]3C=C4c5cccc6[nH]cc(c56)C[C@H]4N(C)C3)(C(C)C)C(=O)N12	0%	32%	?	7.9µM*	1%
COc1ccc(OC)c(-c2cc(C(=O)Nc3cnn(Cc4ccc(Cl)cc4Cl)c3)no2)c1	nt	nt	nt	8%	0%
Cc1ccc(CCNC(=O)Cn2c(-c3cccs3)cc3ccccc32)cc1	nt	nt	nt	-2%	2%
O=C1c2ccccc2C(=O)c2c1cccc2N1CCCC1	-13%	13µM*	nt	-7%	-17%
Cc1ccc(NC(=O)CCS(=O)(=O)c2cccc3nonc23)c(Br)c1	-6%	-17%	-7%	32µM*	0%
CCc1cccc2c(-c3ccc(F)cc3)nc(SCC(=O)Nc3ccccc3)nc12	nt	nt	nt	1%	1%
Clc1ncccc1-c1nnn(-c2ccccc2)n1	16µM*	11%	-23%	19%	-11%
S=c1[nH]nc(-c2ccco2)n1C1CCCCC1	25µM*	52%	15%	0%	?
O=C(/C=C/Nc1ccc(F)cc1F)c1cccs1	8.9µM*	-1%	-29%	-10%	?
N#Cc1ccc(/C=C/C(=O)c2ccccc2)cc1	-11%	-5%	nt	8.9µM*	1%
CC(=O)O/N=C1\C(=O)N(Cc2ccc(C)cc2)c2ccccc21	-2%	-11%	7%	16µM*	4%
CCc1ccccc1NC(=O)c1nnn(Cc2ccc(Cl)cc2)c1N	nt	nt	nt	11%	-5%
Cc1cc(C)c(NC(=O)c2c[nH]c(=S)n2-c2ccc(F)cc2)c(C)c1	?	44%	19%	-5%	7.9µM*
O=C(CCSc1nc(-c2ccco2)cc(C(F)(F)F)n1)NCc1ccccn1	10%	23%	0%	28µM*	-7%
Cc1cccc(C(=O)NC(=S)Nc2ccc(S(=O)(=O)N3CCN(C)CC3)cc2)c1	1%	-2%	-4%	?	-15%
N#CC1=C(N)Oc2cc(O)c(Cl)cc2C1c1ccccc1F (stereo not drawn)	-3%	9%	nt	45µM*	-6%
CCOC(=O)c1c(CCl)nc2ccccc2c1-c1ccccc1	-1%	-16%	-9%	25µM*	-9%
CC(=O)Nc1ccc(SCc2ncc(-c3ccccc3)o2)cc1	-2%	2%	-14%	2%	5%
COc1ccc2[nH]c3c(Cl)ncnc3c2c1	-8%	-5%	-21%	-14%	-5%
O=C(NCCCN1CCN(c2cccc(Cl)c2)CC1)c1ccc2nc(Cc3ccccc3)oc2c1	nt	nt	nt	6%	2%
CCc1ccc(-n2c(N3CCN(c4cccc(C)c4C)CC3)nc3ccccc3c2=O)cc1	nt	nt	nt	-1%	1%
CCOC(=O)c1c(C)[nH]c(CCC(=O)NCCCN2CCN(c3ccccc3F)CC2)c1C	nt	nt	nt	-9%	2%
O=C(CSc1ccc(-c2ccco2)nn1)NCCc1ccccc1	2%	-7%	0%	11µM*	-16%
SMILES	LmPK inh	AMA1-RON2 inh	RE007 growth inh	Sm TGR block	Tb PYK inh
COc1ccc(-c2cc3ncc(-c4ccccc4)c(N)n3n2)cc1	16µM*	-4%	-26%	-3%	-6%
CCOc1ccc(/C=C/c2nc(C#N)c(N(C)C)o2)cc1	nt	nt	nt	-3%	-18%
C=CCn1c(CCC(=O)O)ccc1-c1ccc(OC)cc1	2%	-9%	-2%	45µM*	-7%
O=C(NC(=S)Nc1ccc(S(=O)(=O)N2CCCCCC2)cc1)c1cccs1	-1%	36%[11.6 µM]	7%	?	0%
COc1ccc(-c2cn(-c3ccc(C)cc3C)c(=S)[nH]2)cc1OC	-4%	31%	-8%	-24%	-30%
Cc1ccc(-n2c(-c3cccc(C)c3)n[nH]c2=S)cc1	8.9µM*	65%	2%	1%	2.8µM*
N#CC1=C(N)SC(N)=C(C#N)C1c1ccoc1	2%	nt	nt	5µM*	nt
Oc1ccc(N=Cc2ccc(O)c(O)c2)cc1	-13%	-2%	-8%	22µM*	?
CCOC(=O)C(=Cc1ccc(-n2ccnc2)cc1)C(=O)OCC	-2%	-9%	-26%	13µM*	-6%
Cc1ccc(S(=O)(=O)NCC(c2ccco2)S(=O)(=O)c2ccccc2)cc1 (stereo not drawn)	nt	-9%	1%	0.4µM*	-2%
CCN(CC)C(=O)CCS(=O)(=O)c1cccc2nonc12	-1%	-10%	5%	0%	-3%
Cn1ccc2cc(S(=O)(=O)N3CCC(C(=O)NCCc4ccccc4)CC3)ccc21	nt	nt	nt	-3%	4%
COc1ccc(CNC(=O)CCC2N=C3c4ccccc4N=C(SCc4ccc(F)cc4)N3C2=O)cc1 (stereo not drawn)	nt	nt	nt	2%	-9%
COc1ccc(-c2nnc(SCC(=O)NCc3ccccc3)nc2-c2ccc(OC)c(OC)c2)cc1OC	nt	nt	nt	-9%	2%
COc1ccc(/C=N/N=C(\N)c2nonc2N)cc1	?	5%	-15%	6%	-10%
COc1cccc(Cn2ccn(-c3ccc(F)cc3)c(=O)c2=O)c1	nt	nt	nt	-6%	-4%
CCOc1ccccc1C1CC(c2cccs2)=NN1S(C)(=O)=O (stereo not drawn)	2%	2%	3%	4µM*	1%
Fc1ccc([C@@H]2Nc3ccccc3[C@@H]3C=CC[C@@H]32)cc1	nt	nt	nt	5.6µM*	-27%
CCCCCCCNC(=O)C1(CC2CC(c3cccc(Br)c3)=NO2)CCNCC1 (stereo not drawn)	6%	-9%	17%	25µM*	1%
COc1ccc(OC)c(N=c2ssnc2Cl)c1	-22%	-3%	?	56µM*	28µM*
O=C1CCC(c2ccccc2)c2ccccc21 (stereo not drawn)	nt	3%	7%	nt	4%
CCc1ccc(NC(=O)CSc2nc3c([nH]c4ccccc43)c(=O)n2C)cc1	nt	nt	nt	2%	22%
N#Cc1c(-c2ccco2)cc(-c2ccc(F)cc2)nc1N	0%	-7%	-29%	6.3µM*	-10%
CCOC(=O)C1=C(C)OC(=Cc2ccc(OC)cc2)C1=O	nt	19%	-13%	nt	-4%
